Results published in paper PMC4336329 (PLoS ONE, 2015).
About 2,200 (0.71%) of roughly 310,000 compounds showed an effect of 50% or more. Effects have a minus sign here. For the sample, strong results were picked, then their nearest neighbours and some compounds at random.

molecular target: human ether-à-go-go-related gene (hERG) potassium channel (human, UniProt Q12809); assay: primary screen, population patch clamp on CHO cells stably expressing hERG; higher = less effect of the substance
Sequence (Q12809 whole entry, looked up): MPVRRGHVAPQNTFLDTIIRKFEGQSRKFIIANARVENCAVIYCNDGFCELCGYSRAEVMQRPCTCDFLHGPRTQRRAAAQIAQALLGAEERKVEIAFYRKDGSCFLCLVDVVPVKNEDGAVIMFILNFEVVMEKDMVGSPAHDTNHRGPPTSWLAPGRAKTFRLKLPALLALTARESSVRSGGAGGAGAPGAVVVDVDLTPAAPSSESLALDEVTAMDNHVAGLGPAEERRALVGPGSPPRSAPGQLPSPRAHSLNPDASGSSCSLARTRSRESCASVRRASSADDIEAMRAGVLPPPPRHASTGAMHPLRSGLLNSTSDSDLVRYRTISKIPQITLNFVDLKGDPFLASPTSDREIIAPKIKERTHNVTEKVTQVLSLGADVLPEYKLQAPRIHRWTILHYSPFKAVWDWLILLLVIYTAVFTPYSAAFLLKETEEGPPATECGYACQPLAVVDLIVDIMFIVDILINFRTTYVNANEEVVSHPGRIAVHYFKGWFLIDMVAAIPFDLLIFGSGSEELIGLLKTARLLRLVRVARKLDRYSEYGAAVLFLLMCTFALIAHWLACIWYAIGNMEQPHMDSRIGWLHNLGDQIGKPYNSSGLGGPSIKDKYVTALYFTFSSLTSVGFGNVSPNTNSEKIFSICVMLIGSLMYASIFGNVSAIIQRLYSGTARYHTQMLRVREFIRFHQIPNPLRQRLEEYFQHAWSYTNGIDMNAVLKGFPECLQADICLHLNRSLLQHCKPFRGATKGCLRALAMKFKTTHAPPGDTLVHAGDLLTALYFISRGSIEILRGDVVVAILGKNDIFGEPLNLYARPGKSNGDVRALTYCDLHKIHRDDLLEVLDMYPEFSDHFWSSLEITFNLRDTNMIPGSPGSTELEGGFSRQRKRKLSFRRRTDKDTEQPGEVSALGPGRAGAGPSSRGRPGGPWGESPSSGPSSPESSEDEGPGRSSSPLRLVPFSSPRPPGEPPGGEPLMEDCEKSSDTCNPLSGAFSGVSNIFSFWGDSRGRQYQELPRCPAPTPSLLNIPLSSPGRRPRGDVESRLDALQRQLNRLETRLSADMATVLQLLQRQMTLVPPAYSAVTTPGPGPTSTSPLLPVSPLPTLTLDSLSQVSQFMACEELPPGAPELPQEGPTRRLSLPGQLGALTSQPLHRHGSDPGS

Row | Compound | hERG current change (%, negative = inhibition) at 1uM [%]
1 | CCN(CC)CC(=O)Nc1cc(N(C)C)nc2ccccc12.O=C(O)C(=O)O | 6.57
2 | CCOc1ccc2[nH]c3nc(SCC(=O)OC(C)C)nnc3c2c1 | 14.6
3 | COc1ccc(CCNC(=O)c2cc3c(=O)n4ccccc4nc3n(Cc3ccco3)c2=N)cc1OC | -74.3
4 | CC(C)N(CCNC(=O)COc1ccc2oc3c(c2c1)CCCC3)C(C)C | -52.7
5 | CCOC(=O)c1ccc(NC(=S)N(CCN2CCCCCC2)Cc2cccs2)cc1 | 8.82
6 | COc1ccc(-n2c(NCCN(C)C)nc3sc4c(c3c2=O)CCCCC4)cc1 | -69.4
7 | Cc1nc(SCC(=O)N2CCN(C(=O)c3ccco3)CC2)c2c(C)c(C)sc2n1 | -43.9
8 | C/C(=N\Nc1nc2ccccc2[nH]1)c1cccs1 | -0.576
9 | Cc1nc(NC(=O)c2ccccc2[N+](=O)[O-])sc1C(=O)N(C)C | 16.4
10 | CCOCCCNC(=O)CN1CCN(Cc2ccccc2C)C1=O | 4.41
11 | CCOC(=O)N1CCN(Cc2nc(N)nc(Nc3ccc(C)cc3)n2)CC1 | -37
12 | COc1ccc(C[C@H]2c3cc(O)c(OC)cc3CC[N+]2(C)[O-])cc1O (stereo partly shown) | 16.9
13 | NC(=O)c1c(NC(=O)Cn2cc([N+](=O)[O-])cn2)sc2c1CCCC2 | 2.68
14 | O=c1c2ccccc2n2cnnc2n1-c1ccccc1 | 2.26
15 | COc1ccc(CC(=O)Nc2c(C(=O)N3CCN(c4ccccc4OC)CC3)oc3ccccc23)cc1OC | 9.46
16 | O=C(N/N=C1/CCc2ccccc21)C1CC1 | 6.47
17 | CCOC(=O)C1CCN(C(=O)CCc2c(C)nc3cc(-c4ccc(OC)cc4OC)nn3c2C)CC1 | -10.6
18 | O=C(Cn1cnc(S(=O)(=O)N2CCCC2)c1)Nc1cccc(F)c1 | 14.4
19 | Cc1cc(NC(=O)c2ccc3c(c2)C(=O)N(C)C3=O)no1 | 16.4
20 | O=C(Nc1ccnn1C1CCN(C2CCC2)CC1)c1ccccc1 | 16.6
21 | CC(=O)OC(C(=O)NC1CCCCC1)c1ccccc1 (stereo not shown) | 9.71
22 | CCN1CCN(c2ccc(NC(=O)c3ccc(F)cc3)cc2Cl)CC1 | -66.8

Row | Compound | hERG current change (%, negative = inhibition) at 1uM [%]
23 | O=C(O)CN1C(=O)/C(=C/c2ccsc2)SC1=S | 12
24 | OCCC1CN(CCCc2ccccc2)CCN1Cc1ccc(F)cc1 (stereo not shown) | -12.1
25 | Cn1c(CCN2CCOCC2)nc2cc(NS(=O)(=O)c3ccccc3)ccc21 | 6.09
26 | CCN1CCN(CCCNC(=O)CCc2nc(-c3ccc(OC)cc3)no2)CC1 | 6.54
27 | COc1ccc(CN2CCN(CC(=O)Nc3ccccc3C(=O)NC3CC3)CC2)cc1F | -99.6
28 | CCC(C)N1C(=O)CCC1C(=O)N1CCN(c2ccccc2F)CC1 (stereo not shown) | 17
29 | CCC(=O)c1ccc(OCC(=O)OCC(=O)NC2CCCC2)cc1 | 14.5
30 | CCOc1ccc(C(=O)NC2CC3CCCC(C2)N3Cc2ccccc2)cc1 (stereo not shown) | -20.4
31 | O=C(CN1CCN(Cc2ccc3c(c2)OCO3)CC1)Nc1ccc2c(c1)OCO2 | -64.3
32 | CS(=O)(=O)Nc1ccc(C2=NN(S(=O)(=O)c3ccc(F)cc3)C(c3ccco3)C2)cc1 (stereo not shown) | -15.6
33 | Cl.OC(COc1ccc(Cl)cc1)CN1CCC(Cc2ccccc2)CC1 (stereo not shown) | -89.6
34 | COc1cccc(C(=O)NCCCN2CCN(CCCNC(=O)c3cccc(OC)c3)CC2)c1 | -65.2
35 | C[n+]1c2n(c3ccccc31)N=C(c1ccccc1)CS2.[Br-] | -17.3
36 | COc1nc(OC)nc(N2CCC(C(=O)NCc3ccco3)CC2)n1 | -0.721
37 | Cc1ccc(S(=O)(=O)Nc2cccc(C(=O)NCC3(N4CCCCC4)CCCCC3)c2)cc1F | -76.4
38 | COc1ccc(CN(C(=O)COc2ccccc2)c2ccccc2C(=O)O)cc1 | 22
39 | Cc1cccc2cc(CN(Cc3ccc(F)cc3)C(=O)C(F)(F)F)c3nnnn3c12 | 30.5
40 | COc1ccc(/C=N/Nc2ccccc2C(=O)O)cc1Cn1cc([N+](=O)[O-])cn1 | 6.26
41 | Fc1ccc(N2CCN(C3=Nc4cccc5cccc3c45)CC2)cc1 | -69.4
42 | CC(C)Oc1ccc(CN2CCC(n3nccc3NC(=O)C3CC3)CC2)cc1 | -68.4
43 | Cc1nc2nc(-c3ccc(Cl)cc3)nn2c(C)c1Cl | 13.4
44 | COc1cc(O)c(C(CCN2CCCCC2)c2ccc(N(C)C)cc2)c(OC)c1 (stereo not shown) | 10.3

Row | Compound | hERG current change (%, negative = inhibition) at 1uM [%]
45 | O=C(c1ccc2c(c1)OCO2)C1CCCN(Cc2c(F)cccc2Cl)C1 (stereo not shown) | 0.9
46 | Cc1cc(OCc2cccc(S(=O)(=O)N3CCOCC3)c2)ccc1Cl | 4.05
47 | Br.CCCCn1c(=N)n(CC(=O)c2ccc(OC)cc2)c2ccccc21 | -62.2
48 | Cc1ccc(C(=O)N/C(=C/c2cccs2)C(=O)N2CCCCC2)cc1 | 10.6
49 | CC(Sc1ccc(Cl)cc1)C(=O)Nc1ccccc1-c1ccccc1 (stereo not shown) | 17.4
50 | COc1cc(C(C)=O)ccc1OCCCN1CCC(Cc2ccccc2)CC1.O=C(O)C(=O)O | -82.8
51 | CCOc1ccc(Nc2nc(N)nc(CN(C)C3CCCCC3)n2)cc1 | -58.2
52 | CCOc1ccc(NC(=O)COc2ccc3c(c2)OCO3)cc1 | 7.57
53 | Cc1ccc2[nH]c(=O)c(-c3nc4ccccn4c3NCc3ccco3)cc2c1 | -4.3
54 | O=C(CCN1CCCCC1)Nc1ccc(Cl)cc1C(=O)c1ccccc1 | -42.9
55 | COc1cccc(CN(C)CC(=O)NCc2ccccc2Cl)c1 | 14.6
56 | COc1ccc(NC(=O)NC2CC3CCCC(C2)N3Cc2ccccc2)cc1 (stereo not shown) | -17.4
57 | Clc1ncc(CSc2ccccc2)s1 | 5.7
58 | CCOC(=O)C(O)(CC(=O)Nc1ccc(Cl)cc1Cl)C(F)(F)F (stereo not shown) | 6.91
59 | COCCCNC(=S)N1CCN(c2ccccc2)CC1 | 18.3
60 | Cl.O=C(c1ccco1)N(CCCN1CCOCC1)c1nc(-c2ccc(Cl)cc2)cs1 | -5.41
61 | CC1CCc2c(sc3ncnc(NCCN4CCOCC4)c23)C1 (stereo not shown) | -13.1
62 | CCCN1CCN(CCCNC(=O)c2ccc3c(c2)NC(=O)c2ccccc2S3)CC1 | 9.21
63 | COc1cc(C(CCN2CCCCC2)c2c(OC)cc(OC)c3c(-c4ccccc4)cc(=O)oc23)cc(OC)c1OC (stereo not shown) | -12
64 | CCOc1ccc(C(=O)N2CCCCCC2)cc1 | 9.17
65 | CC1(C)NC(=O)N(CC(=O)N2CCN(c3ccc([N+](=O)[O-])cc3)CC2)C1=O | -29.1
66 | COc1ccc(N2CCC(CNS(=O)(=O)c3cccc(C(F)(F)F)c3)C2)cc1 (stereo not shown) | 4.38

Row | Compound | hERG current change (%, negative = inhibition) at 1uM [%]
67 | CCCc1c(C)[nH]c2nc3ccccc3n2c1=O | 11.4
68 | COc1ccc2[nH]cc(C(O)CN3CCN(c4ccccc4F)CC3)c2c1 (stereo not shown) | 8.35
69 | CC1CCN(CCCCOc2ccc(Br)cc2)CC1 | -30.4
70 | COc1ccccc1N(CC(O)CN1CCCCC1)S(=O)(=O)c1ccc(C)cc1 (stereo not shown) | 2.61
71 | COC(=O)C(C)Sc1nc2c(c(=O)[nH]c(=O)n2C)n1CCCc1ccccc1 (stereo not shown) | -70.1
72 | O=C(CCN1CCOCC1)NCC(=O)Nc1ccc(Br)cc1C(=O)c1ccccc1 | -17.6
73 | Cn1c(SCC(=O)NCc2ccco2)nnc1-c1cccs1 | 8.99
74 | CCOC(=O)C1CCCN(c2c(N3CCN(c4cccc(Cl)c4)CC3)c(=O)c2=O)C1 (stereo not shown) | -54.1
75 | CCN(CC)CCCNC(=O)C(C)n1c2ccccc2c2nc(=O)cc(C)n21 (stereo not shown) | 12.7
76 | Cc1ccc(/C=N\NC(=O)CCc2n[nH]c(=O)[nH]c2=O)o1 | 10.9
77 | C=CCNc1cccc(Br)c1 | 12.5
78 | CCOC(=O)N1CCN(C(=O)COC(=O)c2ccc(O)cc2O)CC1 | 16.8
79 | O=C(O)CCn1cc(/C=C/C(=O)c2ccc(Cl)cc2)c(-c2cccc(Br)c2)n1 | 14.7
80 | CCC(C)(C)n1nnnc1C(c1cc2ccc(OC)cc2[nH]c1=O)N1CCc2ccccc21 (stereo not shown) | 6.76
81 | CC(C)(C)C(=O)Nc1c(Cl)cccc1OC(F)(F)F | 12.4
82 | COC(=O)c1[nH]c2ccc(Br)cc2c1NC(=O)CN1CCCCC1CCO (stereo not shown) | 5.4
83 | CCOc1ccc(C(=O)N2CCN(C(=O)c3ccco3)CC2)cc1OCC | 10.8
84 | CC(Cc1ccccc1)NCC(=O)Nc1cc(N(C)C)nc2ccccc12.O=C(O)C(=O)O (stereo not shown) | -73.5
85 | CC(=O)c1ccc(S(=O)(=O)N2CCCC(N(C)CCc3ccccc3)C2)cc1 (stereo not shown) | -78.7
